Read-out in assay [1]: Thrombomodulin, THBD (gene 7056)
In words: BSK_3C_Thrombomodulin: BioMAP Diversity Plus: 3C Assay for Thrombomodulin Biomarker Activity (AID 2283029). The conditions noted are these: primary human endothelial cells (HUVEC); actives raise or lower the signal. The essentials:
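ELISA measurement of thrombomodulin on HUVEC surface 24 h after chemical dosing; activity fitted in both directions relative to DMSO vehicle.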

Read-out in assay [2]: Urokinase-type plasminogen activator receptor (uPAR), PLAUR (gene 5329)
In words: BSK_4H_uPAR: BioMAP Diversity Plus: 4H Assay for Urokinase-type plasminogen activator receptor (uPAR) Biomarker Activity (AID 2283030). The following applies: primary human endothelial cells (HUVEC); actives raise or lower the signal. Summed up:
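uPAR level read by ELISA on HUVEC cultures (BioMAP 4H) 24 h post-dosing, analyzed for gain or loss relative to DMSO. Parallel SRB staining assessed overt cytotoxicity.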

Read-out in assay [3]: Vascular endothelial growth factor receptor 2 (Homo sapiens) (UniProt P35968)
The assay is described as follows: BSK_4H_VEGFRII: BioMAP Diversity Plus: 4H Assay for Vascular endothelial growth factor receptor 2 (VEGFR2) Biomarker Activity (AID 2283031).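 As to AC50: cell-surface VEGFR2 protein level quantified by ELISA.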 The conditions noted are these: primary human endothelial cells (HUVEC); actives raise or lower the signal. Summed up:
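Measured by ELISA after 24 h of compound treatment: VEGFR2 on primary human umbilical vein endothelial cells, fitted in both directions relative to DMSO. Parallel cultures received SRB staining (560 nm) for overt cytotoxicity.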

Read-out in assay [4]: Human Leukocyte Antigen - DR isotype (HLADR), HLA-DRA (gene 3122)
The assay is described as follows: BSK_BE3C_HLADR: BioMAP Diversity Plus: BE3C Assay for Human Leukocyte Antigen - DR isotype (HLADR) Biomarker Activity (AID 2283032). The following applies: primary human bronchial epithelial cells; actives raise or lower the signal. The essentials:
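Cell-surface HLA-DR ELISA readout at 24 h after dosing in the BE3C primary human lung bronchial epithelial system; gain or loss of signal against DMSO, with parallel sulforhodamine B staining of total protein for overt cytotoxicity.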

Read-out in assay [5]: Vascular cell adhesion molecule 1 (VCAM1), VCAM1 (gene 7412)
In words: BSK_4H_VCAM1: BioMAP Diversity Plus: 4H Assay for Vascular cell adhesion molecule 1 (VCAM1) Biomarker Activity (AID 2283033).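 As to outcome: cell-surface VCAM-1 protein measured by ELISA.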 The conditions noted are these: primary human endothelial cells (HUVEC); actives raise or lower the signal. The essentials:
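VCAM-1 ELISA read 24 h after chemical dosing of HUVEC in the BioMAP 4H system, with gain or loss of signal fitted relative to DMSO. Parallel SRB staining (560 nm) checked overt cytotoxicity.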

Read-out in assay [6]: Interferon-gamma inducible Protein 10 (IP10), CXCL10 (gene 3627)
The assay is described as follows: BSK_BE3C_IP10: BioMAP Diversity Plus: BE3C Assay for Interferon-gamma inducible Protein 10 (IP10) Biomarker Activity (AID 2283034). The conditions noted are these: primary human bronchial epithelial cells; actives raise or lower the signal. Summed up:
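IP-10 quantified by ELISA in human primary bronchial epithelial cell cultures at 24 hours post-dosing. Gain or loss of signal fitted relative to DMSO; parallel SRB staining assessed overt cytotoxicity.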

Read-out in assay [7]: Monokine induced gamma interferon (MIG), CXCL9 (gene 4283)
The assay is described as follows: BSK_BE3C_MIG: BioMAP Diversity Plus: BE3C Assay for Monokine induced gamma interferon (MIG) Biomarker Activity (AID 2283035).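 As to outcome: MIG protein measured by ELISA in BE3C cultures after 24 h of dosing.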 The conditions noted are these: primary human bronchial epithelial cells; actives raise or lower the signal. The essentials: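 hu bronchial epithelial 1° cells, 24 h cpd; MIG by ELISA; bidirectional fit, DMSO = baseline.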

Read-out in assay [8]: Transforming growth factor beta 1 (TGFb1), TGFB1 (gene 7040)
In words: BSK_BE3C_TGFb1: BioMAP Diversity Plus: BE3C Assay for Transforming growth factor beta 1 (TGFb1) Biomarker Activity (AID 2283036;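 as to outcome: TGF-b1 protein level measured by ELISA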). The following applies: primary human bronchial epithelial cells; actives raise or lower the signal. Summed up:
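ELISA readout of TGF-b1 from human lung bronchial epithelial primary cells, taken 24 h post-treatment. Gain or loss of signal fitted relative to DMSO baseline, with parallel SRB staining for overt cytotoxicity.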

Read-out in assay [9]: Plasminogen activator inhibitor-1 (PAI1), SERPINE1 (gene 5054)
The assay is described as follows: BSK_BE3C_PAI1: BioMAP Diversity Plus: BE3C Assay for Plasminogen activator inhibitor-1 (PAI1) Biomarker Activity (AID 2283037). The conditions noted are these: primary human bronchial epithelial cells; actives raise or lower the signal. The essentials:
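PAI-1 was measured by ELISA in human primary bronchial epithelial cultures 24 h after chemical dosing, with cytotoxicity checked by SRB total-protein staining in parallel cultures. Activity was fitted in both directions relative to DMSO.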

Read-out in assay [10]: urokinase plasminogen activator (uPA), PLAU (gene 5328)
In words: BSK_BE3C_uPA: BioMAP Diversity Plus: BE3C Assay for urokinase plasminogen activator (uPA) Biomarker Activity (AID 2283038).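 As to outcome: uPA protein level quantified by ELISA in cell cultures; uPA read one day after compound addition.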 The conditions noted are these: primary human bronchial epithelial cells; actives raise or lower the signal. Summed up:
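ELISA for uPA on human primary bronchial epithelial cultures 24 h post-treatment, gain or loss against DMSO. Parallel SRB staining (0.1% after 10% TCA fixation, 560 nm) assessed overt cytotoxicity.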

The source of these data is PubChem BioAssay (EPA / NIEHS).

Molecules are shown by their SMILES. Active and inactive are the calls of the source. The calls were made as follows: active = hit-call score of the fitted dose curve at least 0.9, where 1 is the maximum; inactive = score below 0.9.

As for `CCOP(=S)(OCC)Oc1nc(Cl)n(C(C)C)n1`, the AC50 in assay [1] was 3.97 µM (active). In addition, the result in assay [2], in [3], in assay [4], in assay [5], in assay [6] and in assay [7] was inactive. For the same compound, the outcome in assay [8], in [9] and in [10] was inactive.

Turning to `O=C(Nc1ccccc1-c1ccc(Cl)cc1)c1cccnc1Cl`, the outcome in [1], in assay [2], in [3], in assay [5], in assay [6] and in assay [7] was inactive. For the same compound, the result in [8], in [9] and in assay [10] was inactive. Further, the AC50 in assay [4] was 5.32 µM (active).

For `COP(=S)(OC)Oc1ccc([N+](=O)[O-])c(C)c1`, the result in [1], in assay [2], in assay [5], in [6], in assay [7] and in assay [8] was inactive. In addition, the outcome in [9] and in assay [10] was inactive. For the same compound, the AC50 in [4] was 20 µM (active).

Turning to `COC(=O)c1c(C(F)F)nc(C(F)(F)F)c(C2=NCCS2)c1CC(C)C`, the result in assay [1], in [3], in [7], in assay [8] and in [10] was inactive. The AC50 in assay [2] is 33.9 µM (active); in assay [4] it was 3.97 µM (active); in assay [5], 20 µM (active); in assay [6], 17.7 µM (active); in [9], 3.97 µM (active).

For the compound `CS(=O)(=O)c1ccc(C(=O)C2C(=O)CCCC2=O)c([N+](=O)[O-])c1`, the result in [1], in [2], in [3], in assay [4], in [5] and in assay [6] was inactive. Also, the result in assay [7], in assay [9] and in assay [10] was inactive.

`CC1(C)CCC(=Cc2ccc(Cl)cc2)C1(O)Cn1cncn1` (stereo not drawn): the outcome in assay [1], in [2], in assay [3], in assay [4], in [5] and in assay [6] was inactive. In addition, the outcome in assay [7], in [8], in assay [9] and in assay [10] was inactive.

In the case of `CC(C)(C)C(=O)C(Oc1ccc(Cl)cc1)n1cncn1` (stereo not drawn), the outcome in assay [1], in assay [2], in assay [3], in assay [4], in assay [5] and in assay [6] was inactive. Further, the result in [7], in assay [9] and in assay [10] was inactive.

On to `O=C1C2CC=CCC2C(=O)N1SC(Cl)(Cl)Cl` (stereo not drawn), for which the outcome in assay [1], in [2] and in assay [5] was inactive. Moreover, the AC50 is 12.3 µM (active) in assay [4]; 11.9 µM (active) in assay [6]; 13.5 µM (active) in assay [7]; 12.7 µM (active) in assay [8]; 12.4 µM (active) in assay [9]; 11.5 µM (active) in [10].

With `COCC(C)N(C(=O)CCl)c1c(C)csc1C` (stereo not drawn), the result in assay [1], in assay [2], in assay [3], in assay [4], in assay [5] and in assay [6] was inactive. Besides, the result in assay [7], in assay [9] and in [10] was inactive.

Consider `COC(=O)N(C(=O)N1CO[C@@]2(C(=O)OC)Cc3cc(Cl)ccc3C2=N1)c1ccc(OC(F)(F)F)cc1`, for which the result in assay [1], in assay [2], in [3], in assay [5], in assay [7] and in assay [8] was inactive. For the same compound, the result in assay [9] and in assay [10] was inactive. The results for the half-maximal activity concentration (AC50) in assay [4] and in assay [6] were 13.8 µM (active) and 11 µM (active), respectively.

In the case of `CS(=O)(=O)c1cc(C(F)(F)F)ccc1C(=O)c1cnoc1C1CC1`, the outcome in [1], in assay [2], in assay [3], in assay [4], in assay [5] and in assay [7] was inactive. For the same compound, the result in assay [9] and in assay [10] was inactive. Moreover, in [6], the AC50 is 4.13 µM (active).

Regarding `Clc1cccc(C(Cl)(Cl)Cl)n1`, the result in assay [1], in assay [2], in assay [3], in [4], in [5] and in [6] was inactive. Besides, the result in assay [7], in assay [9] and in assay [10] was inactive.

As for `Nc1c(Cl)c(Cl)nc(C(=O)O)c1Cl`, the result in assay [1], in assay [2], in [3], in [4], in [5] and in assay [6] was inactive. Also, the outcome in assay [7], in [8], in assay [9] and in assay [10] was inactive.

As for `CC(C)C1(C)N=C(c2ncccc2C(=O)O)NC1=O` (stereo not drawn), the result in assay [1], in assay [2], in assay [3], in assay [4], in assay [5] and in [6] was inactive. Moreover, the result in assay [7], in assay [8], in [9] and in assay [10] was inactive.

`Cc1ccc(N=CN(C)C=Nc2ccc(C)cc2C)c(C)c1`: the AC50 in assay [1] was 20 µM (active); in [2], 37.5 µM (active); in assay [3], 26 µM (active); in assay [4], 26.7 µM (active); in [5] it was 29.5 µM (active); in assay [6], 30.5 µM (active). The AC50 in assay [7] was 33.3 µM (active); in [9], 30.7 µM (active); in assay [10], 35.4 µM (active).

Take `CNC(=O)N(C)c1nnc(C(C)(C)C)s1`: the outcome in assay [1], in [2], in assay [4], in [5], in assay [6] and in assay [7] was inactive. Moreover, the outcome in [9] and in assay [10] was inactive.

For `CC(C)N1C(=O)c2ccccc2NS1(=O)=O`, the result in assay [1], in assay [2], in [4], in [5], in assay [6] and in assay [7] was inactive. The result in assay [9] and in assay [10] was inactive.

In the case of `CC(C)NC(=O)N1CC(=O)N(c2cc(Cl)cc(Cl)c2)C1=O`, the outcome in [1], in [4], in assay [5], in assay [6], in [7] and in assay [9] was inactive. In addition, the result in assay [10] was inactive. For the same compound, the AC50 in assay [2] is 23.1 µM (active).

With `COc1cc(Cl)c(OC)cc1Cl`, the result in [1], in assay [2], in assay [4], in assay [5], in [6] and in assay [7] was inactive. The result in assay [8], in assay [9] and in assay [10] was inactive.

Consider `O=P(O)(O)CCCl`, for which the outcome in [1], in assay [2], in [4], in [5], in [6] and in [7] was inactive. Besides, the result in assay [8], in assay [9] and in assay [10] was inactive.

As for `C=CCOC(=O)C(C)(C)OC(=O)c1cc(-n2c(=O)cc(C(F)(F)F)n(C)c2=O)ccc1Cl`, the outcome in assay [1], in assay [4], in [5], in assay [6], in assay [7] and in assay [8] was inactive. Further, the result in assay [9] and in [10] was inactive. For the same compound, the AC50 in [2] is 6.97 µM (active).
